Here are results for twelve compounds from PubChem BioAssay (NCATS).

The target of assay [1] is Androgen receptor (Homo sapiens) (UniProt P10275). In words: qHTS assay for small molecule agonists of androgen receptor signaling (AID 588515; active = well fitted curve in the direction sought with a large enough effect in the signal ratio, with a control signal flat; the % refers to the signal ratio; also: % is scaled to controls: 0 for no effect and ±100 for the full control effect). Conditions: AR-UAS-bla HEK293, beta-lactamase ratio, agonist 16 h; stronger effect = higher value. The method in brief:
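EC50 and efficacy came from Hill fits of titrations (up to 92 uM) normalized to 30 nM R1881 as 100% and DMSO as 0%. Compound exposure was 16 h at 37 C on AR-UAS-bla HEK293 cells, with a 405/460/530 nm CCF4 fluorescence read.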
In general terms: Quantitative high-throughput screening tests each substance at several concentrations.

For assay [2] the target is unchanged. The assay can be described thus: qHTS assay for small molecule antagonists of androgen receptor signaling (AID 588516; active = well fitted curve in the direction sought with a large enough effect in the signal ratio, with a control signal flat, not every such curve was filed as active; the % refers to the signal ratio; also: % is scaled to controls: 0 for no effect and ±100 for the full control effect). An outline of the steps:
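Compounds tested in titration against 10 nM R1881 in AR-responsive bla reporter HEK 293 cells; CCF4 fluorescence (460/530 nm) after 16 h exposure gave IC50 and efficacy.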

The target of assay [3] is Bile acid receptor (Homo sapiens) (UniProt Q96RI1). In words: qHTS assay for small molecule antagonists of farnesoid X receptor signaling (AID 588526). Also: % is scaled to controls: 0 for no effect and ±100 for the full control effect. The method in brief:
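Concentration-response titrations were fitted to the Hill equation for half-maximal inhibition and maximal response, with data normalised to 50 uM chenodeoxycholic acid and DMSO control wells. Cells: FXR-UAS-bla HEK293T, dialyzed FBS.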

Assay [4] in a line: qHTS assay for small molecule antagonists of peroxisome proliferator-activated receptor delta signaling (AID 588535; active = well fitted inhibition curve with a large enough effect in the signal ratio, with a control signal flat, not every such curve was filed as active; the % refers to the signal ratio;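 as to max response: cells co-treated with a PPAR-delta agonist as stimulator during compound exposure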). Conditions: HEK293T PPARd-UAS-bla, beta-lactamase FRET ratio, 18 h; 460 nm channel. The method in brief: (§1)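 GeneBLAzer PPAR-delta-UAS-bla HEK293T cells in medium with 2% charcoal/dextran FBS were preincubated 5 hrs at 37 C, then given compounds, incubated 18 hrs at 37 C, and read by CCF4 beta-lactamase fluorescence; IC50 from Hill fits.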

In assay [5] the target is Peroxisome proliferator-activated receptor delta (Homo sapiens) (UniProt Q03181). The assay is described as above. An outline of the steps:
as §1

Assay [6] has as its target Peroxisome proliferator-activated receptor gamma (Homo sapiens) (UniProt P37231). The assay can be described thus: qHTS assay for small molecule agonists of peroxisome proliferator-activated receptor gamma signaling (AID 588536; active = well fitted curve in the direction sought with a large enough effect in the signal ratio, with a control signal flat, not every such curve was filed as active; the % refers to the signal ratio;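 also: 0% = DMSO basal wells and 100% = rosiglitazone at 2 µM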). An outline of the steps: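 Test agents, titrated, stimulated HEK293 UAS-bla cells overnight (16 h, 37 C). Substrate CCF4 was then added for two hours at room temperature before fluorescence reading.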

For assay [7] the target is unchanged. The assay can be described thus: qHTS assay for small molecule antagonists of peroxisome proliferator-activated receptor gamma signaling (AID 588537; active = well fitted inhibition curve with a large enough effect in the signal ratio, with a control signal flat, not every such curve was filed as active; the % refers to the signal ratio;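 also: reporter cells co-stimulated with 50 nM rosiglitazone agonist during compound treatment; % of control where 0% means no effect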). An outline of the steps: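 PPAR-gamma-UAS-bla HEK293 cells (3000/well, 1% charcoal/dextran-stripped FBS) were preincubated 6-6.5 h at 37 C, given titrated compounds, then stimulated with 50 nM rosiglitazone for 16 h. Beta-lactamase activity was read with CCF4 dye; IC50 came from Hill fits.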

Assay [8] addresses Vitamin D3 receptor (Homo sapiens) (UniProt P11473). The assay can be described thus: qHTS assay for small molecule antagonists of vitamin D receptor signaling (AID 588541).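 Also: receptor activated by calcitriol during compound treatment; series mostly up to about 77 µM; % is scaled to controls: 0 for no effect and ±100 for the full control effect.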 The method in brief:
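VDR-UAS-bla HEK293T cells (2000/well, 2% charcoal-stripped FBS) were treated with titrated compounds plus 1-alpha,25-dihydroxyvitamin D3 (50 nM or 3 nM final) for 16 h at 37 C. CCF4 beta-lactamase fluorescence was read; Hill fits gave IC50.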

The target is the same in assay [9]. The assay can be described thus: qHTS assay for small molecule agonists of vitamin D receptor signaling (AID 588543).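 Also: 0% = DMSO basal and 100% = reference agonist control.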 The method in brief: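 Measured: β-lactamase reporter activity (CCF4, 405 nm excitation, 460/530 nm emission) in HEK293T VDR-UAS-bla cells after 16 h compound exposure at 37 °C. Normalization against 50 nM 1α,25-dihydroxyvitamin D3 and DMSO; Hill-fit EC50.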

Assay [10] can be described thus: qHTS assay for small molecule agonists of retinoid X receptor alpha signaling (AID 588544). As to conditions: HEK293T RXRa-UAS-bla, beta-lactamase reporter, 18 h; 530 nm emission.
Assay [11] concerns the target Glucocorticoid receptor (Homo sapiens) (UniProt P04150). The assay can be described thus: qHTS assay for small molecule agonists of glucocorticoid receptor signaling (AID 588532; active = well fitted curve in the direction sought with a large enough effect in the signal ratio, with a control signal flat; the % refers to the signal ratio;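 also: 100% = dexamethasone at 0.1 µM and 0% = DMSO only wells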). As to conditions: HeLa MMTV-bla, beta-lactamase ratio, agonist, 18 h; stronger effect = higher value; percent of dexamethasone control, DMSO zero. An outline of the steps:
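Stimulation of a glucocorticoid response element-driven beta-lactamase gene was measured in HeLa cells. Responses were scaled between DMSO basal and 0.1 uM dexamethasone, then fitted for half-maximal stimulation.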

Assay [12] shares this target. In words: qHTS assay for small molecule antagonists of glucocorticoid receptor signaling (AID 588533; active = well fitted inhibition curve with a large enough effect in the signal ratio, with a control signal flat, not every such curve was filed as active; the % refers to the signal ratio). The method in brief:
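Antagonist-mode qHTS: compound titrations added to GRE-bla HeLa cells, then dexamethasone 2 nM final; 18 h, 37 C. CCF4 FRET fluorescence normalized to dexamethasone and DMSO; IC50 from Hill fit.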

For assay [13], the target named is Ubiquitin carboxyl-terminal hydrolase 1 (Homo sapiens) (UniProt O94782). The assay can be described thus: Inhibitors of USP1/UAF1: Pilot qHTS (AID 504865; active = well fitted inhibition curve with a large enough effect;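 also: rhodamine fluorescence freed from ubiquitin-rhodamine substrate followed over time; top concentration of the series differs between compounds; % is scaled to controls: 0 for no effect and ±100 for the full control effect; nearly all actives have a fitted effect of over 35% in size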). An outline of the steps:
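Enzyme-free wells gave the negative control, while test wells held 1nM USP1/UAF1 preincubated with compound for 15 min at room temperature. Ub-Rho at 150nM final started the reaction, and fluorescence at 480/540 nm was recorded kinetically.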

Assay [14] has as its target Estrogen receptor (Homo sapiens) (UniProt P03372). In words: qHTS assay for small molecule antagonists of estrogen receptor alpha signaling (AID 588513; active = well fitted curve in the direction sought with a large enough effect in the signal ratio, with a control signal flat, not every such curve was filed as active; the % refers to the signal ratio; also: % is scaled to controls: 0 for no effect and ±100 for the full control effect). An outline of the steps: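 Antagonist-mode qHTS in ER-alpha-UAS-bla HEK 293 cells: compound titration, 0.5nM estradiol for 18 h, CCF4 fluorescence, Hill-derived IC50.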
Assay [15] has the same target. In words: qHTS assay for small molecule agonists of estrogen receptor alpha signaling (AID 588514).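 Also: 0% = vehicle only and 100% = reference agonist; nearly all actives have a fitted effect of over 70% in size.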 The method in brief: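 ER-alpha-UAS-bla GripTite HEK 293 cells in medium with 2% charcoal/dextran-treated FBS were treated with compound titrations at 37 C for 18 hrs; beta-lactamase reporter read by CCF4 fluorescence after 2 hrs at RT.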
The target of assay [16] is DNA dC->dU-editing enzyme APOBEC-3G (Homo sapiens) (UniProt Q9HC16). The assay can be described thus: qHTS for inhibitors of Vif-A3G interactions: Validation (AID 588379; active = well fitted inhibition curve with a large enough effect; also: 0% is about no effect). An outline of the steps: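 HeLa cells stably expressing Vif and A3G-eYFP, 700 cells/well, incubated overnight at 37 deg C, then exposed to compound overnight at 37 deg C. Inhibition of Vif-mediated degradation read as increased yellow fluorescence (Ex 488/Em 500-530) by laser-scanning cytometry.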

“And” between values parts separate entries of the source, which are not always exact repeats. Identical values can stand only once. Results filed as inconclusive are left out. The source made the active and inactive calls. Unless noted, calls follow the shape of the full dose curve.

Glucocorticoid receptor (Homo sapiens), sequence (P04150 whole entry, looked up): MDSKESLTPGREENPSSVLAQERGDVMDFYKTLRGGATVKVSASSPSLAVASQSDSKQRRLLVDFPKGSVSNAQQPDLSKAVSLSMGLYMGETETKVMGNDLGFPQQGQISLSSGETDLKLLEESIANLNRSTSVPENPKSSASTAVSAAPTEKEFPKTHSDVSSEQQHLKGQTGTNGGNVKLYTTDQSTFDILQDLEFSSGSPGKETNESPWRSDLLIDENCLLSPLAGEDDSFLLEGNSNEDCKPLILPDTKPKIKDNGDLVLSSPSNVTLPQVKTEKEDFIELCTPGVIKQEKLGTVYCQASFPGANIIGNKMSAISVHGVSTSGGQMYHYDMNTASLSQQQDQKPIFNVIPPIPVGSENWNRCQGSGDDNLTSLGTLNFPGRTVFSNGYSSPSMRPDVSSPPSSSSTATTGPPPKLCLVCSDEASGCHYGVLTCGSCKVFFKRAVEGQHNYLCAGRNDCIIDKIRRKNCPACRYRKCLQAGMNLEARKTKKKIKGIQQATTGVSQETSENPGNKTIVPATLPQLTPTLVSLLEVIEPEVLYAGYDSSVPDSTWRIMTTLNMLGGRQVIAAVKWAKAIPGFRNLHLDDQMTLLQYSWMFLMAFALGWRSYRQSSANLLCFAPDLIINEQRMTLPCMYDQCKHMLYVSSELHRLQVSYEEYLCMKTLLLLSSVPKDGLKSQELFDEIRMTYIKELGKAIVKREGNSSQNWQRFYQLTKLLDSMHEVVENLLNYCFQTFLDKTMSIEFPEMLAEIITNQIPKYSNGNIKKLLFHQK
Vitamin D3 receptor (Homo sapiens), sequence (P11473 whole entry, looked up): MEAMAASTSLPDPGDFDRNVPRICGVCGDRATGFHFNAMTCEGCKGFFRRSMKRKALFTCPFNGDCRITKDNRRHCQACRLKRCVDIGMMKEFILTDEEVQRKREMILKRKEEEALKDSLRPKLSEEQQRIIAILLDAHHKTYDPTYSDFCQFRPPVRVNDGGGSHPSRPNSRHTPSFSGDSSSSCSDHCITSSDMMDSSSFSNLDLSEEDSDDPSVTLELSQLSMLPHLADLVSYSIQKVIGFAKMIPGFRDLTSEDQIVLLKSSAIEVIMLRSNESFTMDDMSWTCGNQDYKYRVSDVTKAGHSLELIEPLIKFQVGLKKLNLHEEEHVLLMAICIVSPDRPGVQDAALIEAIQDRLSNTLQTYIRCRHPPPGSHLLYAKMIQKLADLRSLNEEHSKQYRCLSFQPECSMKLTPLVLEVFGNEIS
Estrogen receptor (Homo sapiens), sequence (P03372 whole entry, looked up): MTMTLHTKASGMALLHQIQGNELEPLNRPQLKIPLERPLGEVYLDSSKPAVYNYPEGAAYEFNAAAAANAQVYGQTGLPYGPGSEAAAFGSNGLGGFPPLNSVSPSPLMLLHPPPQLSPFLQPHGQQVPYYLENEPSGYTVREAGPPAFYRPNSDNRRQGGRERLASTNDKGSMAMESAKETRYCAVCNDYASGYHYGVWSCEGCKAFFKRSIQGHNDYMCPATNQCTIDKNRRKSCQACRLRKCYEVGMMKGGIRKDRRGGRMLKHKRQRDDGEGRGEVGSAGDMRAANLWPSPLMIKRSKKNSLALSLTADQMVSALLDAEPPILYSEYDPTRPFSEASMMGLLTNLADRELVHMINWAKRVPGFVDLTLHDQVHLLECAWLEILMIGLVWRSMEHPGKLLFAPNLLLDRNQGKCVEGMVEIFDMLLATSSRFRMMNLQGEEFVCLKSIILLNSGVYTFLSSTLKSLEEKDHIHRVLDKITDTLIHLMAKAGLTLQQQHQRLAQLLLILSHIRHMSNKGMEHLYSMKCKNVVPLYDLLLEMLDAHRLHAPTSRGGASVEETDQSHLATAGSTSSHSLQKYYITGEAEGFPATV
Bile acid receptor (Homo sapiens), sequence (Q96RI1 whole entry, looked up): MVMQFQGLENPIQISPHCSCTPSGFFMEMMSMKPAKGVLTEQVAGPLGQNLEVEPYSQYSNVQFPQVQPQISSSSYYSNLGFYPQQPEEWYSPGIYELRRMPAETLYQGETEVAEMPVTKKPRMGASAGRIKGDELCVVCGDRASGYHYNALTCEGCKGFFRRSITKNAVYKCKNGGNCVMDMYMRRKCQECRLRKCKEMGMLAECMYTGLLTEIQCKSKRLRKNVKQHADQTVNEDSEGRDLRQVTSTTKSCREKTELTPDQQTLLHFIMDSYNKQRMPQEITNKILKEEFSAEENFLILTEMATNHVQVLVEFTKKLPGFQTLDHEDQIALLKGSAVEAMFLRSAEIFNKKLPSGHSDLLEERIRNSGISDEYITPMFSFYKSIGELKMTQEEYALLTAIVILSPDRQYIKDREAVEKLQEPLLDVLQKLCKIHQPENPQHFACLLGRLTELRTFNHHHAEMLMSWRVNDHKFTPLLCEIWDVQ
Ubiquitin carboxyl-terminal hydrolase 1 (Homo sapiens), sequence (O94782 whole entry, looked up): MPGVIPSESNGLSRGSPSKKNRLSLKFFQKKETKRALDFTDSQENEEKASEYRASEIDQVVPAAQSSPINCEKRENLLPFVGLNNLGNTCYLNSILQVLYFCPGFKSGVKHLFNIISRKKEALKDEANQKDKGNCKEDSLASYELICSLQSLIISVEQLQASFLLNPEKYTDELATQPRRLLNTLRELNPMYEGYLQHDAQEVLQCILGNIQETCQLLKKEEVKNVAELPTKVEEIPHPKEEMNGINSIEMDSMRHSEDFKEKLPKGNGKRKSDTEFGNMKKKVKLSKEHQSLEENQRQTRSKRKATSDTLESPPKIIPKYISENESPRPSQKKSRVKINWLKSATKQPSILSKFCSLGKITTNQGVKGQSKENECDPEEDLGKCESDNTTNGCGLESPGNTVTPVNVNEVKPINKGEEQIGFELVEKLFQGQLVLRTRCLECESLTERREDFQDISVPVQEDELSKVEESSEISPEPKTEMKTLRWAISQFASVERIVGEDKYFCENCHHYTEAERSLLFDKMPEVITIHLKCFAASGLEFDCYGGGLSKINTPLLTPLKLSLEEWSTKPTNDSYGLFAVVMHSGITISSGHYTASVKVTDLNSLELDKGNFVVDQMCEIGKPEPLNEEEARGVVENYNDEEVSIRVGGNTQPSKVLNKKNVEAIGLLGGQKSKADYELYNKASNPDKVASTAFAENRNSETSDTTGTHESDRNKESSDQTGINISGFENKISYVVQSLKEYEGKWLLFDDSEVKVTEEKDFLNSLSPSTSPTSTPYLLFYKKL
Peroxisome proliferator-activated receptor delta (Homo sapiens), sequence (Q03181 whole entry, looked up): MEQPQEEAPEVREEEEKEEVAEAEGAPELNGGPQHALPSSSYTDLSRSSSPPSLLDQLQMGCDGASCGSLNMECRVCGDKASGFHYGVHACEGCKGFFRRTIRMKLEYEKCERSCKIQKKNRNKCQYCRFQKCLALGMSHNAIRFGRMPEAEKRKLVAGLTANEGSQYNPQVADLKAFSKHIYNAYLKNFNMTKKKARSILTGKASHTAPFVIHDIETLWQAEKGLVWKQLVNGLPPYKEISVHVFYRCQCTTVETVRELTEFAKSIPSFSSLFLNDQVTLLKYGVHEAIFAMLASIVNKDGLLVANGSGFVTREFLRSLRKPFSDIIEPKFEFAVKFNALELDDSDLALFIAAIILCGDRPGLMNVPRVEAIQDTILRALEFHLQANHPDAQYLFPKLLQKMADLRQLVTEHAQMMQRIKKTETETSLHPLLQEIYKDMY
Peroxisome proliferator-activated receptor gamma (Homo sapiens), sequence (P37231 whole entry, looked up): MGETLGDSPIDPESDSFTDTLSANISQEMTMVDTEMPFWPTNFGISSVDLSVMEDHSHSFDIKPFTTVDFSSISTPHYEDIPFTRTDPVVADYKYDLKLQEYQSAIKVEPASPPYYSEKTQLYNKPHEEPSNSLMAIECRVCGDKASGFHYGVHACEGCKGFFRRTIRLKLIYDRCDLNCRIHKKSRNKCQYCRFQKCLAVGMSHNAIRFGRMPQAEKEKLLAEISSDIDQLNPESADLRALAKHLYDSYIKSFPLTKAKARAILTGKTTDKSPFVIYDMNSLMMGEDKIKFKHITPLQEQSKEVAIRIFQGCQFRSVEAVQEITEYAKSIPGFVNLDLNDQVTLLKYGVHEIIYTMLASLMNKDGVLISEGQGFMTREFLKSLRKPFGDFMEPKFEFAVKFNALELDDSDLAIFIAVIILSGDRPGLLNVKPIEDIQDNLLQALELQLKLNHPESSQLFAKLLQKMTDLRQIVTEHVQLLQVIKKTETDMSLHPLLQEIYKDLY
Androgen receptor (Homo sapiens), sequence (P10275 whole entry, looked up): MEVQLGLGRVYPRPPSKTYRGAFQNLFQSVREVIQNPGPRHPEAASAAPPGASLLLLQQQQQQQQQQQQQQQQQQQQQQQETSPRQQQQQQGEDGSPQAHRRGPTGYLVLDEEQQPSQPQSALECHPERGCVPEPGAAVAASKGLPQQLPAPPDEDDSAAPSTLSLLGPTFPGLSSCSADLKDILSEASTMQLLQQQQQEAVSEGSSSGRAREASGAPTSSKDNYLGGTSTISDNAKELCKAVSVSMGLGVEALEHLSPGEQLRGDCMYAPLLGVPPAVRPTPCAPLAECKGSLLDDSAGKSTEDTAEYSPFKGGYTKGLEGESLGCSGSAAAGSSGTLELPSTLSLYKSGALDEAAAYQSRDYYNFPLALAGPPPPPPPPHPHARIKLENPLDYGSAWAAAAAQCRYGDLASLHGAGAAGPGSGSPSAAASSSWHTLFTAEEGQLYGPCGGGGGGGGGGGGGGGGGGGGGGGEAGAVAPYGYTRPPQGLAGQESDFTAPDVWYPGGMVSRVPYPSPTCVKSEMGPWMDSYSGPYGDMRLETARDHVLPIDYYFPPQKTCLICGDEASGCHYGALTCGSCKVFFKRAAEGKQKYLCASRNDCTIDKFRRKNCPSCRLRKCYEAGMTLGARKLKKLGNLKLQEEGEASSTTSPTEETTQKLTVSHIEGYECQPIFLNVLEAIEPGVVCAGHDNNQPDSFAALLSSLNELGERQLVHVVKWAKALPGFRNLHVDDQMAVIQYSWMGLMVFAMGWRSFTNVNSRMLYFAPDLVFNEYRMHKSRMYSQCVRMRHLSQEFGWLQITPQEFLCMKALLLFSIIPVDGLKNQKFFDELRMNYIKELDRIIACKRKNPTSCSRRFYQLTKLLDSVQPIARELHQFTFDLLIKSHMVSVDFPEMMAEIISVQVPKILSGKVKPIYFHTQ

Take `CC(C)[C@@H]1CC[C@@H](C)C[C@H]1O`: the activation in [1] was 9.8% (inactive). Further, the result in assay [2], in [3], in assay [5], in assay [6], in [7] and in [8] was inactive. The result in [9] was inactive. Also, the figures for the max response in assay [4] and in assay [10] were -3.98% and -16.2%, respectively.

Turning to `C=CC(C)(O)CC/C=C(\C)CCC=C(C)C` (configuration not stated), the outcome in assay [3], in assay [5], in [6] and in assay [7] was inactive. The activation in [11] was 1.37% (inactive). Further, in assay [12], the Potency entry is “inactive”. Besides, the max response came out at 18.5% in [4] and 4.32% in [10].

As to `C[Si](C)(C)O[Si](C)(C)C`, in [13], the Potency result is “inactive”. In addition, the compound was classed as inactive in assay [3], in assay [5], in [6], in [7], in assay [8] and in assay [9]. The max response was 8.43% in [4] and -7.56% in assay [10].

With `Nc1nccs1`, the activation in assay [11] was 10.5% (inactive). The max response in assay [4] is -9.51%; in assay [10], -14.1%. For the same compound, the compound was called inactive in assay [5], in assay [6], in assay [8] and in assay [9].

As to `CCCCC(CC)COS(=O)(=O)O` (configuration not stated), the Potency entry in assay [14] and in assay [15] was “inactive” throughout. The call in assay [3], in assay [5], in [8] and in assay [9] was inactive. The results for the max response in assay [4] and in assay [10] were -7.66% and -9.2%, respectively.

Take `NC(N)=O`: the Potency result in assay [13], in assay [14] and in [15] was “inactive” throughout. For the same compound, the result in assay [6] and in [7] was inactive. In [10], the max response is -18.6%.

In the case of `c1ccc2ccccc2c1`, the Potency result in [14] and in [15] was “inactive” throughout. Besides, the outcome in [3], in assay [5], in assay [6], in [7], in assay [8] and in assay [9] was inactive. The max response in [4] is -2.63% and 30.7%; in assay [10] it was -8.1% and -18.9%.

With `CC(C)CCC[C@@H](C)[C@H]1CC[C@H]2[C@@H]3CC=C4C[C@@H](O)CC[C@]4(C)[C@H]3CC[C@]12C`, in [13], the Potency entry was “inactive”. Further, the outcome in [3], in assay [6], in assay [7] and in assay [9] was inactive. Moreover, in [11], the activation was 13.5% (inactive).

As for `C[C@@](Cc1ccc(O)c(O)c1)(NN)C(=O)O`, the result in [16] was inactive.

On to `CO/N=C(/C(=O)N[C@@H]1C(=O)N2C(C(=O)O)=C(COC(N)=O)CS[C@H]12)c1ccco1`, for which the Potency entry in assay [13] and in assay [12] was “inactive” each time. For the same compound, the activation in assay [11] is 5.73% (inactive). In addition, the result in [6], in assay [8] and in [9] was inactive. In assay [10], the max response is -14%.

In the case of `C[C@H](CCC(=O)O)[C@H]1CC[C@H]2[C@@H]3[C@H](O)C[C@@H]4C[C@H](O)CC[C@]4(C)[C@H]3C[C@H](O)[C@]12C`, the Potency entry in [14], in [15] and in [12] was “inactive” throughout. Besides, in assay [11], the activation was 0.114% (inactive). In addition, the outcome in [6] was inactive. In addition, in [10], the max response came out at 9.07%.

With `Cc1ccc(S(=O)(=O)NCl)cc1`, the Potency result in assay [14], in assay [15] and in assay [12] was “inactive” each time. Moreover, the activation in assay [11] is 0.935% (inactive). Moreover, the results for the max response in assay [4] and in assay [10] were -27% and -13.1%, respectively. Moreover, the result in assay [5], in assay [6] and in assay [7] was inactive.
